Most compounds without a hit are left out; they make up all but 6.5% or so of the library.
Marburg entry inh = inhibitors of Marburg virus binding or cell entry | AID 540276 | Potency, µM (top dose mostly 37.8 µM), usual class: inhibitors | Marburg virus pseudotyped entry inhibition, cell reporter | actives 1.8% (n = 300,000); calls by dose curve; tested in HEK293 cells
FMDV inh = blocks foot and mouth disease virus. FMDV antiviral cell-based qHTS. Potency, µM (doses to about 57.9 µM), usual class: inhibitors. actives 1.2% (n = 410,000). AID 1159524; calls by dose curve; tested in HEK293T cells; also: read-out not given here; nearly all actives have a fitted effect of over 45% in size
LASV entry inh = blocks Lassa virus binding to or entry into cells; Potency, µM (top dose mostly 37.9 µM), hits mostly inhibitors; Lassa virus pseudotype entry inhibition, cell reporter; actives 1.2% (n = 300,000); calls by dose curve; tested in HEK293 cells; also: nearly all actives have a fitted effect of over 50% in size
HCMV antiviral = human cytomegalovirus inhibition | HFF cells, HCMV-luciferase reporter, 72 h; active compounds read low | activity change, negative = inhibition, % at 57.5 µM | actives 4.5% (n = 410,000); in the data active = activity change below about -60%; inconclusive = no clear call, values can overlap the other calls; inactive = above about -39%
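Screen run at 2 compound doses on HFFs infected with reporter HCMV, MOI 1 PFU/cell. Luciferase activity from cell lysates at 72 h post infection gave inhibition relative to buffer-only and Salinomycin wells.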
VACV Venus inh = vaccinia inhibition (Venus reporter). Vaccinia virus Venus reporter expression, fluorescence. Potency, µM (doses to about 36.5 µM), usual class: inhibitors. actives 0.46% (n = 330,000). AID 720580; calls by dose curve; tested in A549 cells; also: nearly all actives have a fitted effect of over 30% in size
Vaccinia mCherry = vaccinia inhibition (mCherry reporter); Vaccinia virus mCherry reporter infection, fluorescence; Potency, µM (doses to about 36.5 µM), actives largely listed as inhibitors; actives 0.63% (n = 310,000); AID 720579; calls by dose curve; tested in A549 cells; also: nearly all actives have a fitted effect of over 35% in size
Of the large screens only hits and unclear results are named; the others gave an inactive call.

O=S(=O)(CCSc1nc2ccccc2s1)c1nc2ccccc2s1	Marburg entry inh inconclusive, FMDV inh 8.91µM, LASV entry inh inconclusive, HCMV antiviral -85.4 (no result: VACV Venus inh, Vaccinia mCherry)
CC(C)(C)OC(=O)NCc1ccc(NC(=O)c2nc[nH]c2C(=O)NCCCCCCNC(=O)c2[nH]cnc2C(=O)Nc2ccc(CNC(=O)OC(C)(C)C)cc2)cc1	VACV Venus inh inconclusive (no result: Marburg entry inh, LASV entry inh)
COc1ccc(C2c3[nH]c4ccccc4c3C[C@H]3C(=O)N(c4ccccc4C(=O)NCCN4CCOCC4)C(=O)N23)cc1 (some centres undefined)	none (no result: Marburg entry inh, LASV entry inh)
CSc1nc2ccc(NC(=O)c3ccccn3)cc2s1	Marburg entry inh inconclusive, LASV entry inh 2µM
COc1ccc(NC(=O)CC2C(=O)N(c3ccc(F)cc3)C(=O)N2Cc2ccc3c(c2)OCO3)cc1 (centres undefined)	none
CC(=O)N1CCN(C(=O)c2sc3ncnc(NCC4CCCO4)c3c2C)CC1 (centres undefined)	none (no result: Marburg entry inh, LASV entry inh, HCMV antiviral)
CC(=O)NC(CC(=O)NC(C)c1ccc(Cl)cc1Cl)c1ccccc1 (centres undefined)	none
CC(C)Sc1nc2c(cnn2-c2ccccc2)c(=O)[nH]1	Marburg entry inh inconclusive
CCOC(=O)C(CN1CCCC1)c1ccccc1 (centres undefined)	none (no result: Marburg entry inh, LASV entry inh)
Cc1ccc2oc(/N=C(\N)NC(=O)C3CC3)nc2c1	none (no result: LASV entry inh, VACV Venus inh, Vaccinia mCherry)
CC(C)OC(=O)c1cc2c(OCC(O)CNC(C)(C)C)cccc2[nH]1 (centres undefined)	none (no result: Marburg entry inh, LASV entry inh, HCMV antiviral, VACV Venus inh, Vaccinia mCherry)
COc1cccc2c1Oc1ncccc1N(C(=O)CCC(=O)NCCC(C)C)C2	none (no result: Marburg entry inh)
CCCCCCCc1cc2ccccc2c2c(C(=O)OCC)c(C(=O)OCC)c(C(=O)OCC)n12	none (no result: FMDV inh, LASV entry inh, HCMV antiviral, VACV Venus inh, Vaccinia mCherry)
Cc1cc(CNC(=O)c2cccc([N+](=O)[O-])c2C)c2ccccc2n1	Marburg entry inh inconclusive, FMDV inh 14µM, LASV entry inh inconclusive, HCMV antiviral -73
COc1ccc(CCn2c(C)cc(C(=O)CSc3nnc(N)s3)c2C)cc1	Marburg entry inh inconclusive, FMDV inh 28µM, LASV entry inh inconclusive (no result: HCMV antiviral)
COc1ccc(O)c(/C=N/NC(=O)c2cccc(N3CCCC3=O)c2)c1	Marburg entry inh inconclusive, LASV entry inh inconclusive, Vaccinia mCherry 2.5µM
CCOc1ccc(/C(O)=C2/C(=O)C(=O)N(c3nc(C)c(C)s3)C2c2ccco2)cc1 (centres undefined)	HCMV antiviral -90 (no result: Vaccinia mCherry)
CN(C)S(=O)(=O)n1cc(/C=C(\NC(=O)c2ccccc2)C(=O)NCCCn2ccnc2)c2ccccc21	none
S=Cc1nc2ccccc2[nH]1	none (no result: Marburg entry inh, FMDV inh, LASV entry inh, HCMV antiviral)
Cc1ccc2nc(-c3ccc4c(c3)OCCO4)cn2c1	Marburg entry inh inconclusive, FMDV inh 3.16µM, LASV entry inh 1µM, HCMV antiviral -103.2
Cc1ccnc(NC(=S)NC(=O)/C=C/c2ccccc2)c1	none (no result: FMDV inh)
CCOc1ccc(N(CC)S(=O)(=O)c2cc(Br)cc3c2N(C(C)=O)C(C)C3)cc1 (centres undefined)	Marburg entry inh inconclusive, FMDV inh 11µM, LASV entry inh inconclusive, HCMV antiviral -63, Vaccinia mCherry inconclusive
CCCCn1c(O)c(C(CC)=Nc2ccc3c(c2)CCC3)c(=O)[nH]c1=O	LASV entry inh 1.3µM (no result: VACV Venus inh, Vaccinia mCherry)
OCC1(CCOc2ccccc2)CCN(Cc2nc3ccc(F)cc3[nH]2)CC1	Marburg entry inh inconclusive, FMDV inh inconclusive, LASV entry inh inconclusive, HCMV antiviral -61.8
Cc1ccc(NC(=O)c2cccc(S(=O)(=O)N3CCN(c4ccccc4)CC3)c2)nc1	Marburg entry inh inconclusive, HCMV antiviral -85
CC(C)CNc1ncnc2c1ncn2[C@H]1CN(Cc2ccc(-c3ccccc3)cc2)C[C@@H](CO)O1	FMDV inh inconclusive, HCMV antiviral -72.8, VACV Venus inh inconclusive, Vaccinia mCherry inconclusive (no result: Marburg entry inh, LASV entry inh)
CC1CN(CCNC(=O)C2CCCc3c2[nH]c2ccccc32)Cc2ccccc2O1 (centres undefined)	FMDV inh inconclusive (no result: Marburg entry inh, LASV entry inh, HCMV antiviral)
Cc1ccc(NC(=O)c2nc[nH]c2C(=O)NCCCCCNC(=O)OC(C)(C)C)cc1	FMDV inh inconclusive, HCMV antiviral -64, VACV Venus inh inconclusive (no result: Marburg entry inh, LASV entry inh)
CCOC(=O)C1=C(N)Oc2cc(O)ccc2C1c1cccc([N+](=O)[O-])c1 (centres undefined)	Marburg entry inh inconclusive, FMDV inh 20µM, LASV entry inh inconclusive, HCMV antiviral -69
COc1cc(=O)n2c(c1C(=O)NCc1ccco1)CCN(Cc1cc3ccccc3[nH]1)CC2	none (no result: Marburg entry inh, LASV entry inh, HCMV antiviral)
Oc1ccc(Br)cc1/C=N/NC(=S)NCCc1ccccc1	Marburg entry inh inconclusive, Vaccinia mCherry 1µM

Screens deposited in PubChem by National Center for Advancing Translational Sciences (NCATS).
